# Compound activity (PubChem)
# Many of the other results were omitted from the sample, so hits are more common in it than they were.
# Tb PYK inh – T. brucei pyruvate kinase inhibition. Q57TT1. TbPYK enzyme, Kinase-Glo Plus ATP luminescence, 45 min. Potency, µM (series often up to 76.8 µM), for the others: top-dose activity, negative = inhibition, most hits filed as inhibitors. 410,000 compounds, 0.12% hits. AID 624173; active = well fitted curve in the direction sought with a large enough effect; inconclusive = small, poorly fitted or top-dose-only effect, or another doubt; inactive = no such curve, though single readings can be large; an effect the other way counts as inactive or inconclusive; also: potency is read from the fitted curve at half-maximal effect; % is scaled to controls: 0 for no effect and ±100 for the full control effect; nearly all actives have a fitted effect of over 50% in size
#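 Enzyme and substrate buffer are dispensed first and compound is pin-transferred. ADP at 130 uM final then starts the reaction, which runs 45 min at room temperature. Detection reagent is added for 10 min before luminescence is imaged.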
# LmPK inhibitor – LmPK (Leishmania mexicana) enzyme inhibition | 290,000 compounds, 0.37% hits | Potency, µM (titrated, usually from 57.5 µM), without a hit: at the highest dose activity change, negative = inhibition, most hits filed as inhibitors | purified LmPK, Kinase-Glo ATP luminescence, 1 h | Q27686; active = well fitted curve in the direction sought with a large enough effect; inconclusive = small, poorly fitted or top-dose-only effect, or another doubt; inactive = no such curve, though single readings can be large; an effect the other way counts as inactive or inconclusive; also: potency is read from the fitted curve at half-maximal effect; % is scaled to controls: 0 for no effect and ±100 for the full control effect
# Target sequence (Q27686 whole entry, looked up): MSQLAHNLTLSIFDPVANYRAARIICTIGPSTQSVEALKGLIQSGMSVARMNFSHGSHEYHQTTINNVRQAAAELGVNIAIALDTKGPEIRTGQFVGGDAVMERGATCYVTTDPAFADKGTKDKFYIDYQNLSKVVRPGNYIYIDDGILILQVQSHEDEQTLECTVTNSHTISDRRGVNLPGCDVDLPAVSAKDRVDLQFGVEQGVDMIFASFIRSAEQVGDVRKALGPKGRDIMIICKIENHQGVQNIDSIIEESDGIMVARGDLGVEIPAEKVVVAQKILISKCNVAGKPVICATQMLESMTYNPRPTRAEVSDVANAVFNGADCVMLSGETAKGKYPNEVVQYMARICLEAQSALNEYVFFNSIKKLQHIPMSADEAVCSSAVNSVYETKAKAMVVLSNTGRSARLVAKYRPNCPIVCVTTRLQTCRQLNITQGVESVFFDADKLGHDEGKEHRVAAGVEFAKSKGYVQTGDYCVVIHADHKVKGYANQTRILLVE
#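 Kinase-Glo luminescence read after 1 h RT reaction of 0.1 nM LmPK with 0.5 mM PEP and 0.1 mM ADP. Activity scaled between uninhibited and enzyme-free controls.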
# Cycloheximide cs – counter-screen hit for Shiga toxin inhibitors, cycloheximide; cell reporter, cycloheximide protein synthesis inhibition counterscreen; max response, %; 300,000 compounds, 12% hits; AID 2314; in the data active = max response mostly above about 13%, no sharp cut-off; inactive = mostly below about 14%; also: read at 38.3 µM for the half of the compounds with a filed dose; 0% is about no effect
# NS1 inh – inhibitors of influenza NS1 protein function | 270,000 compounds, 0.4% hits | Potency, µM (titrated, usually from 46.1 µM), without a hit: top-dose activity, positive = more growth; also: potency is read from the fitted curve at half-maximal effect; actives are rising curves; nearly all actives have a fitted effect of over 50% in size
#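 Recovery from NS1-induced slow growth read by OD600 in budding yeast switched to galactose assay medium (pH 6.0, -URA) at 1:100 dilution. Compound 23 nl per well; the matching strain lacking NS1 serves as control.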
# Shiga inhibitor – inhibitors of Shiga toxin in Vero cells. 290,000 compounds, 9.2% hits. inhibition, % at 38.7 µM. AID 2315. Vero cells, Shiga toxin protein synthesis inhibition reporter; in the data active = inhibition mostly above about 28%, no sharp cut-off; inactive = mostly below about 43%; also: 0% is about no effect
# SARS PLP yeast – SARS-CoV PLP inhibition in yeast. S. cerevisiae expressing SARS-CoV PLpro, growth rescue. Potency, µM (doses to about 32.9 µM), inactives show top-dose activity, positive = growth rescue, usual class: activators. 330,000 compounds, 0.19% hits; also: potency is read from the fitted curve at half-maximal effect; 0% is about no effect; nearly all actives have a fitted effect of over 55% in size
# Starred values were filed as active, the others as inactive; ? = inconclusive; . = no result shown; + = active, no number. Unless noted, calls follow the shape of the full dose curve.
SMILES,Tb PYK inh,LmPK inhibitor,Cycloheximide cs,NS1 inh,Shiga inhibitor,SARS PLP yeast
CC(=O)N(C)c1ccc(NC(=O)C(c2ccccc2)c2ccccc2)cc1,2%,.,.,.,.,.
Cc1cc(Cl)c2oc(C(=O)N3CCN(c4ccncc4)CC3)c(C)c2c1,0%,.,.,.,.,.
CCOC(=O)c1nnn(CC(=O)Nc2cc(C)cc(C)c2)c1C(=O)OCC,2%,.,.,.,.,.
O=c1ccc(-c2ccc(S(=O)(=O)Nc3ccccc3Cl)o2)n[nH]1,-3%,-2%,-2,-6%,18,-1%
CSc1ccc(CN2CCC2(C)C(=O)NCc2cccs2)cc1 (centres undefined),-2%,.,.,.,.,.
COc1ccc(N2CCN(c3oc(COc4ccc(Cl)cc4Cl)nc3C#N)CC2)cc1,3%,3%,10,?,6,-18%
CC(/C=N/NC(=O)c1sc(N)nc1C)=C\c1ccccc1,-1%,-1%,44*,.,56*,9%
O=C(Nc1cccc(-c2nc3ccccc3s2)c1)c1cc(=O)c2ccccc2o1,-5%,0%,14,3%,31*,-6%
CC(C)C(=O)Nc1cccc(NC(=S)NC(=O)c2ccccc2Cl)c1,0%,10%,25*,-11%,14,3%
C=C(C)C1CC=C(C)/C(=N/NC(=O)c2ccoc2C)C1 (centres undefined),1%,3%,66*,-2%,+,-5%
CCCSc1nc(N)nc(-c2cccs2)c1C#N,-7%,-1%,35*,-143%,84*,-29%
O=C(c1cccn2c(=O)c3cc4ccccc4cc3nc12)N1CCN(c2ccccc2)CC1,.,-2%,23*,4%,35*,0%
Cn1c2cc(Br)sc2c2cnn(Cc3c(F)cccc3F)c(=O)c21,.,.,.,.,.,-6%
Cc1ccccc1-n1c(-c2ccco2)n[nH]c1=S,?,?,-5,11%,-8,-14%
COCCNc1nc(-c2cc(C)c(C)cc2C)cs1,4%,1%,20*,7%,73*,-1%
COc1ccc(C(=O)N2CC(c3ccccc3)CC2=O)cc1 (centres undefined),2%,3%,44*,0%,63*,1%
O=C(NCCc1c[nH]c2ccccc12)C(=O)NCC1OCCCN1S(=O)(=O)c1ccccc1 (centres undefined),-8%,1%,-1,-6%,4,-2%
O=C(N/N=C/c1cccc2ccccc12)c1cccs1,1%,2%,73*,4%,87*,0%
CCCc1c(C(=O)NNc2ccccc2OC)cnn1-c1ccccc1,-1%,-3%,23*,4%,41*,-1%
CC1Cc2cc(/C(O)=C3/C(=O)C(=O)N(CCN4CCOCC4)C3c3ccc([N+](=O)[O-])cc3)ccc2O1 (centres undefined),2%,-2%,15*,-2%,27,-4%
N#Cc1ccccc1OCC(=O)N1CCN(c2ccccc2F)CC1,-1%,.,.,.,.,.
O=C(Nc1ccc2c(c1)oc1ccccc12)c1cccnc1,-5%,-2%,38*,-51%,58,-7%
CCCn1c2ccccc2c2cnn(CC(=O)Nc3cc(C)c(Cl)cc3OC)c(=O)c21,7%,.,.,.,.,.
CC(O)C(O)C(O)C(O)/C=N/NC(=O)c1ccccc1 (centres undefined),3%,4%,38*,2%,86*,9%
CSc1nc2ccc(NC(=O)c3ccc(=O)[nH]c3)cc2s1,2%,-3%,9,0%,-6,3%
SMILES,Tb PYK inh,LmPK inhibitor,Cycloheximide cs,NS1 inh,Shiga inhibitor,SARS PLP yeast
O=C(Nc1ccc(N2CCN(C(=O)c3ccco3)CC2)cc1)c1ccccc1Br,-5%,-23%,9,8%,-30,1%
CN1CCN(Cc2c(O)ccc3occ(C(=O)c4ccccc4)c23)CC1,-3%,8%,9,5%,2,2%
O=S1(=O)CC(N2CCSCC2)CN1Cc1cn(Cc2ccc(C(F)(F)F)cc2)nn1 (centres undefined),-2%,.,.,.,.,.
O=C(Cc1c[nH]c2ccccc12)NCc1ccc(Cl)cc1Cl,-3%,5%,12,-23%,45*,-18%
Cn1nc([N+](=O)[O-])nc1S(C)(=O)=O,-1%,-5%,31*,.,31,-5%
c1ccc(SCc2nc3ccccc3s2)nc1,-6%,-5%,33*,7%,81*,-2%
O=C(Cc1ccccc1)NNC(=O)c1ccc(NC(=O)c2ccccc2)cc1,5%,-1%,9,.,-8,-1%
CN(Cc1nc2ccccc2n1C)C(=O)c1ccco1,-8%,-10%,-3,8%,-23,-8%
Cc1ccc(C(=O)OCC(=O)NN2C(=O)NC3(CCC(C)CC3)C2=O)cc1 (centres undefined),-1%,.,.,.,.,2%
CCCCC(=O)Nc1nc2c(s1)COc1ccccc1-2,-2%,-3%,38*,15%,42*,-9%
COc1cccc(NC(=O)CN(C)C(=O)CCNS(=O)(=O)c2ccc(C)cc2)c1,1%,.,.,.,.,-2%
CC(C)(CNC(=O)c1sc2cc(Cl)ccc2c1Cl)N1CCOCC1,1%,.,.,.,.,-5%
COc1cccc(C(C)(O)c2nc(-c3cccs3)cs2)c1 (centres undefined),1%,.,.,.,.,.
N=c1oc2cc(O)ccc2cc1C(=O)Nc1ccc(Cl)cc1,4%,-1%,43*,-41%,114*,-5%
CCn1c(SCC(O)c2ccccc2)nnc1-c1ccccc1 (centres undefined),-7%,2%,39*,5%,28*,0%
COc1ccc(NC(=O)CS(=O)c2ccccc2Cl)cc1 (centres undefined),-6%,-3%,15*,3%,36,-2%
COc1ccc(/C=N/Nc2nc(C)cc(=O)[nH]2)cc1OC,4%,-3%,-2,15%,-5,-9%
Nc1ccccc1C(=O)NNC1=C(C(=O)C(F)(F)F)CCC1,0%,0%,46*,1%,95*,0%
c1ccc(-c2ncc(CSc3nncn3-c3ccccc3)s2)cc1,-13%,2%,6,-58%,19,-4%
CCOC(=O)C1(C)CCN1C(=O)c1cc(C)oc1C (centres undefined),-6%,.,.,.,.,.
CCOC(=O)c1ccc(/C=C2\c3ccccc3C(=O)N2c2ccccc2)cc1F,0%,.,.,.,.,-3%
COc1cccc(CNC(=O)c2ccc(NC(=O)C3=CSCCO3)cc2)c1,0%,-2%,22*,-17%,116*,-2%
CN(C(=O)c1ccc(C#N)cc1)c1nnc(-c2ccccn2)s1,4%,1%,14,9%,20,10%
O=C(c1coc2ccc(O)cc12)C1CC1,1%,-2%,25*,-13%,58*,-2%
CC(=O)Nc1ccc(C(C)=NNC(=O)C2CCCC2)cc1,7%,.,.,.,.,.
